Results published in PubChem BioAssay (Tox21).
Results filed as inconclusive are left out. Calls of active or inactive are those of the source. Unless noted, calls come from the whole dose curve; as a rule, active = well fitted curve in the direction sought with a large enough effect in the repeat runs; inconclusive = weak or mixed curves; inactive = no such curve, though single readings can be large; an effect the other way counts as inactive or inconclusive.

Key:
[1] = qHTS assay to test for compound auto fluorescence at 535 nm (green) in HEK293 cells (AID 720680)
[2] = qHTS assay to test for compound auto fluorescence at 460 nm (blue) in HEK293 cell free culture (AID 720681)
Outline: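 Test compounds were pinned into cell-free culture medium (DMEM with 10% FBS) and fluorescence was read directly at Ex/Em 405/460 nm. Signals were expressed as fluorescence equivalents of triamterene, with DMSO vehicle as control.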

[3] = qHTS assay to test for compound auto fluorescence at 535 nm (green) in HEK293 cell free culture (AID 720682)
Outline: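 Intrinsic compound fluorescence is measured in culture medium containing 10% FBS, with excitation at 485 nm and detection at 535 nm, referenced to fluorescein.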

[4] = qHTS assay to test for compound auto fluorescence at 590 nm (red) in HEK293 cell free culture (AID 720683)
Outline: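 Tox21 10K library compounds were pinned into cell-free DMEM with 10% FBS and fluorescence was read at excitation 540 nm. Activity is expressed as Rose Bengal sodium equivalency.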

[5] = qHTS assay to test for compound auto fluorescence at 590 nm (red) in HepG2 cell free culture (AID 720684)
Outline: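 Readout: intrinsic compound fluorescence at 590 nm emission after 540 nm excitation, scaled to Rose Bengal sodium. Matrix was cell-free MEM with 10% FBS; DMSO vehicle wells served as control.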

[6] = qHTS assay to test for compound auto fluorescence at 460 nm (blue) in HepG2 cell free culture (AID 720685)
Outline: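 Cell-free plates of MEM plus 10% FBS received 23 nL compound or DMSO vehicle; blue-channel (405/460 nm) intensity scored against triamterene as reference fluorophore.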

[7] = qHTS assay to test for compound auto fluorescence at 535 nm (green) in HepG2 cell free culture (AID 720686)
[8] = qHTS assay to test for compound auto fluorescence at 460 nm (blue) in HepG2 cells (AID 720687)
Outline: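 Cells (2,000/well in MEM with 10% FBS) attached overnight at 37 C, then were exposed to compound or DMSO for 1 hr at 37 C, 5% CO2. Fluorescence read at Ex/Em 405/460 nm, expressed as triamterene-equivalent signal.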

[9] = qHTS assay for identifying genotoxic compounds that show differential cytotoxicity against isogenic chicken DT40 cell lines with known DNA damage response pathways - wild type cell line (AID 743012); note: nearly all actives have a fitted effect of over 60% in size; note: potency is the fitted concentration of half-maximal effect
Outline: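 Viability by ATP luminescence (CellTiter-Glo, 30 min RT) after 40 h compound treatment at 37 C/5% CO2, using 300 parental DNA repair-proficient DT40 cells per well.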

[10] = qHTS assay for identifying genotoxic compounds that show differential cytotoxicity against isogenic chicken DT40 cell lines with known DNA damage response pathways - Rev3 mutant cell line (AID 743014); note: nearly all actives have a fitted effect of over 55% in size
[11] = qHTS assay for identifying genotoxic compounds that show differential cytotoxicity against isogenic chicken DT40 cell lines with known DNA damage response pathways - Rad54/Ku70 mutant cell line (AID 743015); note: nearly all actives have a fitted effect of over 60% in size; note: potency is the fitted concentration of half-maximal effect
[12] = qHTS assay to identify small molecule antagonists of the androgen receptor (AR) signaling pathway - cell viability counter screen (AID 743033; note: nearly all actives have a fitted effect of over 45% in size)
[13] = target: Androgen receptor (Homo sapiens) (UniProt P10275); assay: qHTS assay to identify small molecule antagonists of the androgen receptor (AR) signaling pathway (AID 743035; active = well fitted inhibition curve with a large enough effect in the signal ratio in the repeat runs, not every such curve was filed as active; the % refers to the signal ratio)
Outline: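 Antagonist mode: AR-bla HEK293 cells co-treated with test compounds and agonist R1881 for 16 h at 37C, 5% CO2. Beta-lactamase activity read as FRET fluorescence after 2 h room-temperature substrate loading.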

[14] = target: Androgen receptor (Homo sapiens) (UniProt P10275); assay: qHTS assay to identify small molecule agonists of the androgen receptor (AR) signaling pathway using the MDA cell line (AID 743040; note: nearly all actives have a fitted effect of over 20% in size)
Outline: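 Agonist activity is measured as luciferase luminescence in human MDA-kb2 cells whose MMTV reporter responds to both AR and GR. Compounds in DMSO incubate 16 h at 37C, 0% CO2, and ONE-Glo is read after 30 min.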

[15] = qHTS assay to identify small molecule antagonists of the androgen receptor (AR) signaling pathway using the MDA cell line - cell viability counter screen (AID 743041; note: nearly all actives have a fitted effect of over 45% in size)
Outline: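 qHTS viability read-out; MDA-kb2 AR-luc; R1881-stimulated; 16 h exposure at 37C, 0% CO2; CellTiter-Fluor, 30 min; fluorescence intensity.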

[16] = target: Androgen receptor (Homo sapiens) (UniProt P10275); assay: qHTS assay to identify small molecule antagonists of the androgen receptor (AR) signaling pathway using the MDA cell line (AID 743042; note: nearly all actives have a fitted effect of over 55% in size)
Outline: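 MDA-kb2 cells (human breast carcinoma, stably carrying an MMTV-luciferase reporter responsive to AR and GR) were plated at 3,000 cells/well and preincubated 5 hr at 37C, then given compound plus R1881 agonist for 16 h. ONE-Glo luminescence was read.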

[17] = target: Androgen receptor (Homo sapiens) (UniProt P10275); assay: qHTS assay to identify small molecule agonists of the androgen receptor (AR) signaling pathway (AID 743036; active = well fitted activation curve with a large enough effect in the signal ratio in the repeat runs, with a control signal flat, not every such curve was filed as active; the % refers to the signal ratio)
Outline: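 Agonist activity was scored by beta-lactamase reporter fluorescence in stably transfected HEK293 cells exposed to compounds for 16 h at 37C and 5% CO2. Substrate loading took 2 h at room temperature.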

[18] = qHTS assay to identify small molecule antagonists of the glucocorticoid receptor (GR) signaling pathway - cell viability counter screen (AID 720693); note: nearly all actives have a fitted effect of over 55% in size

Measured: Potency

Sequence of Androgen receptor (Homo sapiens) (P10275 whole entry, looked up): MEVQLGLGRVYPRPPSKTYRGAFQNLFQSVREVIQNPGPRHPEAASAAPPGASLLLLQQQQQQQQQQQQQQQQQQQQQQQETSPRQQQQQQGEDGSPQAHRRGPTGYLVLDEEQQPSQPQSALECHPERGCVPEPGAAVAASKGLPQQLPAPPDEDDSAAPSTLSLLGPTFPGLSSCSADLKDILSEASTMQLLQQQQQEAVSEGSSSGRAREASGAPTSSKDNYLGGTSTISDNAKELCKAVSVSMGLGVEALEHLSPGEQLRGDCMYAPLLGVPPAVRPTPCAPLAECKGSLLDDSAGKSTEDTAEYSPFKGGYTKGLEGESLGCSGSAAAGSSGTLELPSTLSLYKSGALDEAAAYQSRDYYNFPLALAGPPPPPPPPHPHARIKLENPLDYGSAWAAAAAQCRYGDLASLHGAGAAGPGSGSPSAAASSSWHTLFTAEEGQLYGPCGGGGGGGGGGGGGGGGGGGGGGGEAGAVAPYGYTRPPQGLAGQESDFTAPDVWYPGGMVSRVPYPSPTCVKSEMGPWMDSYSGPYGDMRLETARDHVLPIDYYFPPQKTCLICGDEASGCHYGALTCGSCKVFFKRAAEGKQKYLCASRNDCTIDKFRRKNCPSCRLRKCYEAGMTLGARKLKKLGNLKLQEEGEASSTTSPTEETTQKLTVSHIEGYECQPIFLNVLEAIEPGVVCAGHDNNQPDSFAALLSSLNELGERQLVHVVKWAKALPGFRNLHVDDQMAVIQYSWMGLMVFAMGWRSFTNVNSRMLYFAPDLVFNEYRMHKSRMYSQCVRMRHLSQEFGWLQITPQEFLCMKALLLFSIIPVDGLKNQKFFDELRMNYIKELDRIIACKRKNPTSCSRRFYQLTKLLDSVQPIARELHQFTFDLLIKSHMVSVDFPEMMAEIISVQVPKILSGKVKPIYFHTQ

CCCOCC(C)OCC(C)O (configuration not stated)
not listed: [17] | [18]
inactive: all other assays above

C=C(C)[C@H]1CC=C(C)CC1
not listed: [9] | [13] | [14] | [16] | [17] | [18]
inactive: all other assays above

C=CCn1c(=O)n([C@@H]2O[C@H](CO)[C@@H](O)[C@H]2O)c2nc(N)[nH]c(=O)c21
not listed: [18]
inactive: all other assays above

Cc1c(C)n(CCN(C)C)c2ccc(C(=O)OCCN(C)C)cc12
active: [9] 11.9 µM | [11] 13.3 µM
not listed: [10] | [13] | [14] | [16] | [17]
inactive: all other assays above

CC(C)N1C(=O)c2ccccc2C1=O
not listed: [10] | [13] | [14] | [16] | [17] | [18]
inactive: all other assays above

Nc1ccn(C2CO[C@H](CO)O2)c(=O)n1 (some centres not stated)
not listed: [9] | [10] | [11] | [13] | [14] | [16] | [17]
inactive: all other assays above

CCCC(C)C(=O)O (configuration not stated)
not listed: [10] | [13] | [14] | [16] | [17]
inactive: all other assays above

CCCCCC[C@@H](CCC)C(=O)O
not listed: [9] | [13] | [14] | [16] | [17]
inactive: all other assays above

NC(=O)c1c(Cl)cccc1Cl
not listed: [13] | [14] | [16] | [17]
inactive: all other assays above

CCCCOCC(C)OCC(C)O (configuration not stated)
not listed: [10] | [13] | [14] | [16] | [17]
inactive: all other assays above

Cc1ccc(Nc2ccc(O)c3c2C(=O)c2ccccc2C3=O)cc1
not listed: [9] | [13] | [14] | [16] | [17]
inactive: all other assays above

NC(CS)C(=O)O (configuration not stated)
not listed: [13] | [14] | [15] | [16] | [17] | [18]
inactive: all other assays above

NCCNC(=O)c1ccc(Cl)cn1
not listed: [10] | [13] | [14] | [16] | [17]
inactive: all other assays above
